One test addresses SPI1 (Homo sapiens, UniProt P17947 1-270). Briefly: DAPPL (digital affinity profiling via proximity ligation, sequencing); 10 mM Tris-HCl pH 7.5, 50 mM NaCl, 1 mM DTT, 4% glycerol, room temperature, 30 min; GST-TFs on glutathione beads, 16-mer random dsDNA library, 0.1% formaldehyde crosslink after washing; high values mean tight binding. Particulars: protein: recombinant; tags: N-terminal GST; dsDNA, one strand shown. In short, it runs like this:
(§1)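 A tag-only sample was pooled with DNA-barcoded human transcription factors that had been expressed in yeast as GST fusions and captured on glutathione beads. The pools were incubated for 30 min at room temperature with 200 nmole of a random double-stranded 16-mer DNA library in Tris/NaCl/DTT/glycerol buffer, then washed, crosslinked with 0.1% formaldehyde, proximity-ligated (BsaI/T4 ligase, 1 h, 37 °C), PCR-amplified and sequenced on an Illumina NextSeq500. Binding signal is each hexamer's read frequency for a factor divided by its frequency for the tag-only sample.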
Sequence of SPIB (Q01892 whole entry): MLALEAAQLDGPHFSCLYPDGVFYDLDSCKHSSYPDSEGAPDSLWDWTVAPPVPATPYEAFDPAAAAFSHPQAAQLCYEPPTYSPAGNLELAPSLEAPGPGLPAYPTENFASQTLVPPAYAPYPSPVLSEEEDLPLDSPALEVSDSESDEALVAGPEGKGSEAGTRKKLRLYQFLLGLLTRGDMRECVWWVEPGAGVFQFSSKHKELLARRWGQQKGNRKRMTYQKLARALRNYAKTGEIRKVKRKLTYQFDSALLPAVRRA
TGCTCT: the binding signal is 1.42 fold enrichment (6-mer frequency, TF over GST control).

Consider AACAAA, for which the binding signal was 1.16 fold enrichment (6-mer frequency, TF over GST control).

As to CTTATT, the binding signal was 1.61 fold enrichment (6-mer frequency, TF over GST control).

Take TCGTTT: the binding signal was 1.2 fold enrichment (6-mer frequency, TF over GST control).

In the case of TTTTGG, the binding signal was 1.5 fold enrichment (6-mer frequency, TF over GST control).

For the sequence TAAAGT, the binding signal was 1.21 fold enrichment (6-mer frequency, TF over GST control).

Take GCCCTA: the binding signal was 1.19 fold enrichment (6-mer frequency, TF over GST control).

As to TTAGCA, the binding signal is 1.15 fold enrichment (6-mer frequency, TF over GST control).

Turning to GCCTTC, the binding signal was 1.39 fold enrichment (6-mer frequency, TF over GST control).

Turning to ATAGAT, the binding signal was 1.07 fold enrichment (6-mer frequency, TF over GST control).

Turning to TTTAGC, the binding signal was 1.05 fold enrichment (6-mer frequency, TF over GST control).

As for GCTAAT, the binding signal is 1.13 fold enrichment (6-mer frequency, TF over GST control).

Consider TATATA, for which the binding signal is 1.21 fold enrichment (6-mer frequency, TF over GST control).

With AATTAG, the binding signal was 1.1 fold enrichment (6-mer frequency, TF over GST control).

As to GTAATA, the binding signal was 1.11 fold enrichment (6-mer frequency, TF over GST control).

On to CTCCCC, for which the binding signal was 1.3 fold enrichment (6-mer frequency, TF over GST control).

Turning to GATTCC, the binding signal is 1.14 fold enrichment (6-mer frequency, TF over GST control).

With CCTTCC, the binding signal was 2.48 fold enrichment (6-mer frequency, TF over GST control).

Regarding TTCTTC, the binding signal was 1.8 fold enrichment (6-mer frequency, TF over GST control).

For GAATAA, the binding signal was 1.03 fold enrichment (6-mer frequency, TF over GST control).

In the case of CTACTA, the binding signal is 1.32 fold enrichment (6-mer frequency, TF over GST control).

Consider ACTCTG, for which the binding signal is 1.26 fold enrichment (6-mer frequency, TF over GST control).

On to TTCACT, for which the binding signal is 1.33 fold enrichment (6-mer frequency, TF over GST control).

In the case of CCTGAC, the binding signal was 1.44 fold enrichment (6-mer frequency, TF over GST control).

Take TTCAAA: the binding signal was 1.26 fold enrichment (6-mer frequency, TF over GST control).

For the sequence CGCCTT, the binding signal is 1.35 fold enrichment (6-mer frequency, TF over GST control).

As for CCATTT, the binding signal was 1.45 fold enrichment (6-mer frequency, TF over GST control).

On to ACCCTA, for which the binding signal was 1.19 fold enrichment (6-mer frequency, TF over GST control).

As for CTTAAT, the binding signal is 1.31 fold enrichment (6-mer frequency, TF over GST control).

Turning to TACGCG, the binding signal is 1.12 fold enrichment (6-mer frequency, TF over GST control).

ACGTTT: the binding signal is 1.12 fold enrichment (6-mer frequency, TF over GST control).

As to GGACCT, the binding signal is 1.28 fold enrichment (6-mer frequency, TF over GST control).

For GCTTTG, the binding signal is 1.07 fold enrichment (6-mer frequency, TF over GST control).

Consider AACTTT, for which the binding signal was 1.23 fold enrichment (6-mer frequency, TF over GST control).

Take ACTACT: the binding signal is 1.29 fold enrichment (6-mer frequency, TF over GST control).

As for GAAATA, the binding signal is 1.49 fold enrichment (6-mer frequency, TF over GST control).

In the case of TAACTA, the binding signal was 1.3 fold enrichment (6-mer frequency, TF over GST control).

Consider TATTAT, for which the binding signal is 1.2 fold enrichment (6-mer frequency, TF over GST control).

Regarding GAACCT, the binding signal was 1.11 fold enrichment (6-mer frequency, TF over GST control).

With GCTCAC, the binding signal is 1.41 fold enrichment (6-mer frequency, TF over GST control).

The next test deals with SPIB (Homo sapiens, UniProt Q01892 1-262). The test is described as above. To be noted: protein: recombinant; tags: N-terminal GST; dsDNA, one strand shown. In short, it runs like this:
as §1
Turning to TGCTCT, the binding signal is 1.42 fold enrichment (6-mer frequency, TF over GST control).

For AACAAA, the binding signal is 1.15 fold enrichment (6-mer frequency, TF over GST control).

As to CTTATT, the binding signal was 1.44 fold enrichment (6-mer frequency, TF over GST control).

As for TCGTTT, the binding signal was 1.18 fold enrichment (6-mer frequency, TF over GST control).

For the sequence TTTTGG, the binding signal was 1.63 fold enrichment (6-mer frequency, TF over GST control).

TAAAGT: the binding signal is 1.11 fold enrichment (6-mer frequency, TF over GST control).

Take GCCCTA: the binding signal was 1.28 fold enrichment (6-mer frequency, TF over GST control).

Take TTAGCA: the binding signal is 1.15 fold enrichment (6-mer frequency, TF over GST control).

For the sequence GCCTTC, the binding signal is 1.54 fold enrichment (6-mer frequency, TF over GST control).

Regarding ATAGAT, the binding signal was 1.16 fold enrichment (6-mer frequency, TF over GST control).

In the case of TTTAGC, the binding signal was 1.14 fold enrichment (6-mer frequency, TF over GST control).

Regarding GCTAAT, the binding signal is 1.17 fold enrichment (6-mer frequency, TF over GST control).

With TATATA, the binding signal was 1.49 fold enrichment (6-mer frequency, TF over GST control).

Consider AATTAG, for which the binding signal was 1.11 fold enrichment (6-mer frequency, TF over GST control).

For the sequence GTAATA, the binding signal was 1.24 fold enrichment (6-mer frequency, TF over GST control).

In the case of CTCCCC, the binding signal was 1.38 fold enrichment (6-mer frequency, TF over GST control).

Consider GATTCC, for which the binding signal was 1.16 fold enrichment (6-mer frequency, TF over GST control).

Consider CCTTCC, for which the binding signal is 2.75 fold enrichment (6-mer frequency, TF over GST control).

Regarding TTCTTC, the binding signal is 1.9 fold enrichment (6-mer frequency, TF over GST control).

Regarding GAATAA, the binding signal is 1.11 fold enrichment (6-mer frequency, TF over GST control).

Take CTACTA: the binding signal is 1.3 fold enrichment (6-mer frequency, TF over GST control).

Turning to ACTCTG, the binding signal is 1.21 fold enrichment (6-mer frequency, TF over GST control).

In the case of TTCACT, the binding signal is 1.24 fold enrichment (6-mer frequency, TF over GST control).

With CCTGAC, the binding signal is 1.46 fold enrichment (6-mer frequency, TF over GST control).

Turning to TTCAAA, the binding signal was 1.3 fold enrichment (6-mer frequency, TF over GST control).

With CGCCTT, the binding signal was 1.43 fold enrichment (6-mer frequency, TF over GST control).

As to CCATTT, the binding signal is 1.37 fold enrichment (6-mer frequency, TF over GST control).

ACCCTA: the binding signal was 1.16 fold enrichment (6-mer frequency, TF over GST control).

CTTAAT: the binding signal is 1.3 fold enrichment (6-mer frequency, TF over GST control).

TACGCG: the binding signal is 1.13 fold enrichment (6-mer frequency, TF over GST control).

In the case of ACGTTT, the binding signal was 1.35 fold enrichment (6-mer frequency, TF over GST control).

Regarding GGACCT, the binding signal is 1.33 fold enrichment (6-mer frequency, TF over GST control).

On to GCTTTG, for which the binding signal was 1.14 fold enrichment (6-mer frequency, TF over GST control).

Regarding AACTTT, the binding signal is 1.32 fold enrichment (6-mer frequency, TF over GST control).

For ACTACT, the binding signal is 1.34 fold enrichment (6-mer frequency, TF over GST control).

GAAATA: the binding signal is 1.54 fold enrichment (6-mer frequency, TF over GST control).

On to TAACTA, for which the binding signal is 1.35 fold enrichment (6-mer frequency, TF over GST control).

With TATTAT, the binding signal was 1.24 fold enrichment (6-mer frequency, TF over GST control).

Take GAACCT: the binding signal is 1.14 fold enrichment (6-mer frequency, TF over GST control).

On to GCTCAC, for which the binding signal is 1.44 fold enrichment (6-mer frequency, TF over GST control).

In another test the target is T1, ELK3 (Homo sapiens, UniProt P41970 1-407).
T1 sequence: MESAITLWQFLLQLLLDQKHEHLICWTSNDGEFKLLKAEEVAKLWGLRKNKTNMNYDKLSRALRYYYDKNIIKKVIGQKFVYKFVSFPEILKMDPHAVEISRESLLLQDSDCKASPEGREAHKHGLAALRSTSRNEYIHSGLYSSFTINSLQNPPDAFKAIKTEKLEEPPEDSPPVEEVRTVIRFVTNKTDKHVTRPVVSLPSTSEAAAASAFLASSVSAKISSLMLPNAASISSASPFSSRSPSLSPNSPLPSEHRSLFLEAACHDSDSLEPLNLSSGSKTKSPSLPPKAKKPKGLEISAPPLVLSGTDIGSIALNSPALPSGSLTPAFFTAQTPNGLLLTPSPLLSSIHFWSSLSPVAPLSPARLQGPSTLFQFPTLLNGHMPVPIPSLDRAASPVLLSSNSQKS
The test is described as above. To be noted: protein: recombinant; tags: N-terminal GST; dsDNA, one strand shown. In short, it runs like this:
as §1
For TGCTCT, the binding signal was 1.3 fold enrichment (6-mer frequency, TF over GST control).

As for AACAAA, the binding signal is 1.27 fold enrichment (6-mer frequency, TF over GST control).

On to CTTATT, for which the binding signal is 1.59 fold enrichment (6-mer frequency, TF over GST control).

Regarding TCGTTT, the binding signal was 1.05 fold enrichment (6-mer frequency, TF over GST control).

As for TTTTGG, the binding signal was 1.31 fold enrichment (6-mer frequency, TF over GST control).

Regarding TAAAGT, the binding signal was 1.38 fold enrichment (6-mer frequency, TF over GST control).

As for GCCCTA, the binding signal is 1.19 fold enrichment (6-mer frequency, TF over GST control).

As for TTAGCA, the binding signal is 1.17 fold enrichment (6-mer frequency, TF over GST control).

For the sequence GCCTTC, the binding signal was 1.52 fold enrichment (6-mer frequency, TF over GST control).

Regarding ATAGAT, the binding signal was 1.23 fold enrichment (6-mer frequency, TF over GST control).

As for TTTAGC, the binding signal is 1.09 fold enrichment (6-mer frequency, TF over GST control).

As for GCTAAT, the binding signal is 1.2 fold enrichment (6-mer frequency, TF over GST control).

For TATATA, the binding signal was 1.17 fold enrichment (6-mer frequency, TF over GST control).

Turning to AATTAG, the binding signal is 1.09 fold enrichment (6-mer frequency, TF over GST control).

For GTAATA, the binding signal is 1.01 fold enrichment (6-mer frequency, TF over GST control).

Turning to CTCCCC, the binding signal is 1.4 fold enrichment (6-mer frequency, TF over GST control).

Take GATTCC: the binding signal was 1.17 fold enrichment (6-mer frequency, TF over GST control).

With CCTTCC, the binding signal was 2.47 fold enrichment (6-mer frequency, TF over GST control).

As for TTCTTC, the binding signal was 2.25 fold enrichment (6-mer frequency, TF over GST control).

GAATAA: the binding signal is 1.17 fold enrichment (6-mer frequency, TF over GST control).

On to CTACTA, for which the binding signal was 1.37 fold enrichment (6-mer frequency, TF over GST control).

ACTCTG: the binding signal is 1.14 fold enrichment (6-mer frequency, TF over GST control).

As for TTCACT, the binding signal was 1.37 fold enrichment (6-mer frequency, TF over GST control).

As to CCTGAC, the binding signal was 1.56 fold enrichment (6-mer frequency, TF over GST control).

For the sequence TTCAAA, the binding signal was 1.36 fold enrichment (6-mer frequency, TF over GST control).

In the case of CGCCTT, the binding signal was 1.46 fold enrichment (6-mer frequency, TF over GST control).

Turning to CCATTT, the binding signal is 1.33 fold enrichment (6-mer frequency, TF over GST control).

For ACCCTA, the binding signal is 1.29 fold enrichment (6-mer frequency, TF over GST control).

As for CTTAAT, the binding signal was 1.47 fold enrichment (6-mer frequency, TF over GST control).

As to TACGCG, the binding signal was 1.28 fold enrichment (6-mer frequency, TF over GST control).

As for ACGTTT, the binding signal was 1.2 fold enrichment (6-mer frequency, TF over GST control).

For the sequence GGACCT, the binding signal is 1.37 fold enrichment (6-mer frequency, TF over GST control).

On to GCTTTG, for which the binding signal is 1.12 fold enrichment (6-mer frequency, TF over GST control).

As to AACTTT, the binding signal is 1.2 fold enrichment (6-mer frequency, TF over GST control).

Take ACTACT: the binding signal is 1.31 fold enrichment (6-mer frequency, TF over GST control).

Consider GAAATA, for which the binding signal is 1.5 fold enrichment (6-mer frequency, TF over GST control).

As for TAACTA, the binding signal was 1.32 fold enrichment (6-mer frequency, TF over GST control).

As for TATTAT, the binding signal is 1.12 fold enrichment (6-mer frequency, TF over GST control).

Turning to GAACCT, the binding signal is 1.18 fold enrichment (6-mer frequency, TF over GST control).

For the sequence GCTCAC, the binding signal was 1.32 fold enrichment (6-mer frequency, TF over GST control).

Source of the values: article PMC7862700, “An all-to-all approach to the identification of sequence-specific readers for epigenetic DNA modifications on cytosine”.
